This is a sample that favours compounds with a hit; in the whole collection about 1.8% have one here.
PABP1 MLLE inh: blocks PAM2 peptide binding to the PABP1 MLLE domain; inhibition, % at 20 µM; 360,000 compounds, 0.36% hits; GST-MLLE / FITC-PAM2 fluorescence polarization; P11940; AID 588489; in the data active means inhibition above about 35%, passing the limit was not always enough
Target sequence (P11940 whole entry, looked up, the tested form may be a part): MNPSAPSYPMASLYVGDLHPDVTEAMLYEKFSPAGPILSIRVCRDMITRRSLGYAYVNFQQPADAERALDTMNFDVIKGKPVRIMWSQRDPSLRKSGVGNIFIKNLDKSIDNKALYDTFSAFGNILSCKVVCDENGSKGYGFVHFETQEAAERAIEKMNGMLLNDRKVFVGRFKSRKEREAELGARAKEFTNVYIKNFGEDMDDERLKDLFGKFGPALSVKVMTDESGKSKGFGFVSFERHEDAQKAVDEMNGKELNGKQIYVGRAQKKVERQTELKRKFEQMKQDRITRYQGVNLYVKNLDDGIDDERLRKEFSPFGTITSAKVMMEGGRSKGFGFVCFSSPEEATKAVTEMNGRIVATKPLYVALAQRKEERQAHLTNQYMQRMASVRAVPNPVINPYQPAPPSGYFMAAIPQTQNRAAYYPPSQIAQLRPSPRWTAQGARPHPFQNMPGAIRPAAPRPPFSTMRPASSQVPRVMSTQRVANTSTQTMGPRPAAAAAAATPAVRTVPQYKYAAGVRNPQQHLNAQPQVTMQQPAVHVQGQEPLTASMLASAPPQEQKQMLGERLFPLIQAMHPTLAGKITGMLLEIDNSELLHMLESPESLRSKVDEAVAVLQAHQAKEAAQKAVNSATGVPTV
PABP polyA inh: blocks human PABP binding to poly(A) RNA; P11940; fluorescence polarization; calls only at 35 µM; 290,000 compounds, 1% hits;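 further: calls also rest on retests at 20 µM and on dose response follow-up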
eIF4H inh: inhibitors of RNA binding by human eIF4H; Q15056; eIF4H fluorescence polarization binding assay; inhibition, % at 35 µM; 290,000 compounds, 0.94% hits; AID 2012;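 further: calls also rest on retests at 20 µM and on dose response follow-up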
MEX-5 binding: C. elegans MEX-5 TCR-2 RNA binding activity. AID 1832. 300,000 compounds, 0.38% hits. activity score (negative = inhibition of binding), % at 10 µM. MEX-5/FITC-TCR2 RNA binding, fluorescence polarization; stronger effect = lower value;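 active means inhibition past about -25% in most replicates, and total fluorescence under double the plate's negative control median, limit read from the data; inconclusive means replicates evenly split on the limit, or fluorescence at least double controls; inactive means too little inhibition in most replicates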
EBV gp42 inh: blocks Epstein-Barr virus glycoprotein 42 binding. 220,000 compounds, 0.42% hits. inhibition, % (tested at 21.74 µM). Fluorescence polarization binding assay, mP read-out. Q1HVG2; in the data active means inhibition above about 50%
Hits are given with their value; i = inactive; ? = inconclusive; nt = no result given; + = active, no number. Unless noted, how the calls were made is not given here.

SMILES | PABP1 MLLE inh | PABP polyA inh | eIF4H inh | MEX-5 binding | EBV gp42 inh
Cc1ccc(Cl)cc1N1C(=O)CC(Sc2ncccn2)C1=O (stereo not drawn) | 42 | i | i | i | nt
COC(=O)[C@H](CC(C)C)N1Cc2cc(OC)cc(OC)c2-c2ccccc2S1(=O)=O | i | nt | nt | nt | nt
COc1ccccc1N1CCN(/N=C\c2ccccc2)CC1 | i | i | i | i | nt
O=c1cc(-c2cc3ccccc3o2)c2cc(O)ccc2o1 | i | + | 80 | i | nt
C=CCn1c(SCC(=O)NC(=O)NCc2ccco2)nc2sc(CC)cc2c1=O | i | + | 83.7 | i | i
Cc1ccc2c(c1)C1C=CCC1C(C(=O)O)N2 (stereo not drawn) | nt | i | i | i | 79
CC(CC(=O)Nc1ccc2c(c1)c(=O)n(C)n2-c1cccs1)c1ccccc1 (stereo not drawn) | i | nt | nt | nt | nt
O=C(OCC(=O)N(CCc1ccccc1)Cc1ccccc1)c1ccc(F)c(S(=O)(=O)N2CCOCC2)c1 | i | nt | nt | nt | nt
Nc1ccc(S(=O)(=O)NNC(=O)C(=O)NNc2ccccn2)cc1 | i | i | i | -30.3 | i
COc1ccc(CC(=O)O/N=C(\N)c2cccc([N+](=O)[O-])c2)cc1 | i | + | ? | i | i
CCn1c(/C=C/c2ccccc2)nc2ccccc21 | i | i | i | i | i
COc1cccc(N2CCN(C(=O)C3CCN(C(=O)Nc4ccccc4)CC3)CC2)c1 | i | nt | nt | nt | nt
CC(=O)OC1(C)C=Cc2ccccc2C1=NS(=O)(=O)c1ccccc1 (stereo not drawn) | i | nt | nt | nt | nt
O=C(O)c1cncc(C#Cc2ccccc2)c1 | i | i | i | i | nt
COc1ccc(CC(=O)Nc2ccc(S(=O)(=O)Nc3cc(C)nc(C)n3)cc2)cc1OC | i | nt | nt | nt | nt
O=C(N/N=C/c1cccn1-c1cccc(C(=O)O)c1)Nc1ccccc1 | i | + | ? | i | i
CCn1c(SCc2ccc(C(=O)Nc3nccs3)cc2)nnc1-c1ccc(N)cc1 | i | i | i | i | 53.3
O[C@@H]1CN(Cc2cccs2)[C@@H](c2ccccc2)C[C@H]1n1cc(C2CC2)nn1 | i | nt | nt | nt | nt
N#CC1=C(N)OC2=C(CC/C2=C\c2ccc(F)cc2)C1c1ccc(F)cc1 (stereo not drawn) | nt | i | ? | i | 61.4
O=C(NCc1cccnc1)c1cc(C2CCCCN2C(=O)c2ccc3ccccc3c2)on1 (stereo not drawn) | i | nt | nt | nt | nt
CC1(C(=O)NS(=O)(=O)c2ccc3c(c2)CCO3)CCN1C(=O)C1(c2ccc(Cl)cc2)CCC1 (stereo not drawn) | i | nt | nt | nt | nt
N#Cc1c(-c2ccco2)ccn(Cc2cccc(F)c2)c1=O | i | + | 70 | i | i
CCC(=O)Nc1ccc(Cl)c(NC(=S)NC(=O)COc2ccc(Cl)cc2)c1 | i | i | i | i | i
Cn1ncc2cc3c(Nc4ccc(Cl)cc4)cccc3nc21 | i | nt | nt | nt | nt
COc1ccc(-c2nc3ccc(Cl)cn3c2CC(C)(C)C)cc1OC | i | nt | nt | nt | nt
SMILES | PABP1 MLLE inh | PABP polyA inh | eIF4H inh | MEX-5 binding | EBV gp42 inh
CC1(C(=O)NCc2ccccc2Br)CCN1Cc1ccc(-c2ccccn2)cc1 (stereo not drawn) | i | nt | nt | nt | nt
COC(=O)CC(NC(=S)NC(=O)c1ccccc1)c1ccc(Br)cc1 (stereo not drawn) | 46 | i | i | i | nt
CC(=O)c1ccc(OCCCC(=O)NC2=NCCS2)cc1 | 39.0 | i | i | i | i
CCOC(=O)C1=C(C)OC(N)=C(C#N)C1c1ccc(O)c(OC)c1 (stereo not drawn) | i | i | i | -39.6 | i
Oc1ccc(N=Cc2ccc(-c3cccs3)s2)cc1 | i | i | 51 | i | i
CCOc1ccccc1-n1nnnc1SCC(=O)NC(=O)NCc1ccco1 | i | + | 60.7 | i | i
Cc1cccc(/C(N)=N/OC(=O)c2ccc3c(c2)OCO3)c1 | i | + | 2.0 | i | i
CC(C)NC(=S)N/N=C1\CCCCc2ccccc21 | i | i | i | i | i
Nc1ccc(O)c2c1C(=O)c1ccccc1C2=O | 87 | i | i | i | 125
O/N=C\c1cccn1-c1nccs1 | i | + | 10 | i | i
CCOc1ccc(Cc2nnc(SCC(=O)c3ccc(OC)cc3)o2)cc1 | i | i | i | i | i
CC(C)c1ccccc1-n1c(SCc2cc(=O)oc3ccc4ccccc4c23)nnc1-c1cccnc1 | i | + | 58 | i | i
CN=C1S/C(=C\c2ccc(N3CCOCC3)c(F)c2)C(=O)N1C | i | i | i | i | i
CCC(=O)NC(=S)Nc1cc(C(=O)O)ccc1OC | i | i | i | i | i
Cc1ccc(S(=O)(=O)N2C[C@H]3n4c(=O)ccc(=O)n4C[C@H](OC(=O)NCC4CCCCC4)[C@@]3(O)C2)cc1 | i | nt | nt | nt | nt
COCC(C)n1c(C)cc(C(=O)COC(=O)c2ccc3c(c2)NC(=O)CS3)c1C (stereo not drawn) | 39 | i | i | i | i
O=C(NCCc1ccccn1)/C(=C/c1ccco1)NC(=O)c1ccccc1 | i | i | i | i | i
CN1C(=O)/C(=C/c2ccc(-c3ccccc3[N+](=O)[O-])o2)SC1=Nc1ccc(Cl)c(C(=O)O)c1 | i | i | 78 | ? | i
CC(C)CN1CCN(Cc2nc3ccccc3s2)CC1CCO (stereo not drawn) | i | i | i | i | i
Cc1ccc(CNC(=O)C2CCN(S(=O)(=O)c3c(C)noc3/C=C/N(C)C)CC2)cc1 | i | i | i | i | nt
Cc1ccc(S(=O)(=O)N2CCCCC2)cc1NC(=O)Cn1cnnn1 | i | i | i | i | i
COc1ccccc1-c1cnc2c(c1)C(=O)N([C@@H](C)CO)C[C@@H](C)[C@H](CN(C)C(=O)c1cccnc1)O2 | i | nt | nt | nt | nt
Cn1c(=O)c2[nH]c(-c3ccccc3)c(O)c2n(C)c1=O | i | i | ? | ? | 122.4
O=S(=O)(c1ccc(NC(=S)Nc2ccc3c(c2)OCO3)cc1)N1CCOCC1 | i | + | 94 | i | i
Cc1nc(NC(N)=S)sc1C(=O)Nc1ccccc1 | 41 | i | i | i | i
SMILES | PABP1 MLLE inh | PABP polyA inh | eIF4H inh | MEX-5 binding | EBV gp42 inh
Cc1c(NC(=O)CC(C)C)c(=O)n(-c2ccccc2)n1C | i | + | i | i | i
Nc1c(C(=O)c2ccc(Cl)cc2)oc2ccccc12 | i | + | + | i | i
O=C(Nc1nccs1)c1cc(-c2ccco2)nc2ccccc12 | i | + | i | i | i
CCN1C(=O)CSC1=Nc1ccc(C(=O)OC)cc1 | i | nt | nt | nt | nt
Cc1ccc(CNC(=O)/C(C#N)=C/c2ccc(C)s2)cc1 | i | i | i | i | i
CCN1CC2=C(OC(N)=C(C#N)C2c2cccs2)/C(=C/c2cccs2)C1 (stereo not drawn) | i | ? | ? | i | i
Cc1cccc(N=C2NC(=O)/C(=C/c3cccn3C)S2)c1C | i | i | i | i | i
N=C1C(c2nc3ccccc3[nH]2)=C(O)CN1c1ccc(CC(=O)O)cc1 | i | i | i | -85 | i
COc1cccc(Nc2nc(C(N)c3ccccc3)cs2)n1 (stereo not drawn) | i | nt | nt | nt | nt
Cc1cnc(C(=O)NCc2ccc(Cl)cc2Cl)cn1 | i | + | + | i | i
Cc1ccc(NC(=O)CSc2nnc(NC3CC3)s2)cc1S(=O)(=O)N1CCOCC1 | i | nt | nt | nt | nt
CC(C)CN(C(=O)COC(=O)CNC(=O)c1ccccc1F)C1CCS(=O)(=O)C1 (stereo not drawn) | i | + | i | i | i

Screening data from PubChem.
